# Test results reported in PubChem BioAssay AID602254 (Broad Institute, 2012).
# Fewer than 10 of roughly 1,000 compounds were called active. These entries were drawn from the full list. Measured potencies and affinities stand elsewhere. A number with no mark means an inactive call.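 How the source made its calls: active means fitted half-maximal concentration no higher than twice the top valid tested dose, with signal falling; inconclusive means flat curve with 30 to 70% inhibition, or poor fit; inactive means the rest.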
# Target: Golgi-associated PDZ and coiled-coil motif-containing protein (Homo sapiens) (UniProt Q9HD26)
# Assay: CAL PDZ domain peptide-binding inhibitors, dose response, biochemical, fluorescence polarization, untagged CAL PDZ, cherry-pick, set 2 (AID 602254);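 further: 0% = DMSO neutral control and -100% = unlabeled peptide PRC23 positive control; more negative means stronger blocking of peptide binding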
# Settings: Purified CAL PDZ, TMR peptide fluorescence polarization; series mostly up to 60 µM; activity change, negative = inhibition: at the top concentration
row,Compound,"activity change, negative = inhibition"
1,COc1ccc(CC(=O)Nc2ccc(S(=O)(=O)Nc3cc(C)on3)cc2)cc1,2.22%
2,COc1ccccc1N1CCN(/N=C/c2ccc(O)cc2O)CC1,-1.14%
3,O=C(Nc1ccnn1C1CCN(CC2CC=CCC2)CC1)c1ccccc1Cl (stereo not given),-1.42%
4,COc1cccc(NC(=O)c2ccc3nsnc3c2)c1,1.47%
5,O=C(NCCCN1CCOCC1)c1ccc2c(c1)N(Cc1ccccc1)CCS2,7.62%
6,Cc1ccc(NC(=O)COc2ccccc2C(=O)NCCc2ccccc2)cc1,1.91%
7,O=C(COC(=O)c1ccc(NC(=O)C2CC=CCC2C(=O)O)cc1)c1ccccc1 (stereo not given),4.39%
8,CCOC(=O)c1c(NC(=O)C2CCCCC2)sc2c1CCN(CC)C2,-0.655%
9,COc1ccc(CNc2ccc(-c3ccccc3OC)nn2)cc1,7.46%
10,CN(C(=O)c1cccc(C(F)(F)F)c1)C1CCCc2ccccc21 (stereo not given),-1.53%
11,Cc1n[nH]c(C)c1CCN(C)Cc1cn(C)nc1-c1ccc2c(c1)OCCO2,0.263%
12,COc1ccc(NC(=O)CC(CC(=O)O)c2cc(OC)c(OC)c(OC)c2)cc1 (stereo not given),1.78%
13,Cc1ccc(NC(=S)N(CCCN2CCCC2)Cc2cccn2Cc2ccc(Cl)cc2)cc1C,7.5%
14,O=C1CN(C(=O)COc2ccc(F)cc2Br)c2ccccc2N1,-1.17%
15,O=C(C1CC1)N1CCc2cc(S(=O)(=O)N3CCOCC3)ccc21,2.05%
16,CS(=O)(=O)c1ccc(C(=O)NC2CCCc3ccccc32)cc1 (stereo not given),4.04%
17,COC(=O)c1ccccc1NC(=S)N1CCN(C2CCCCC2)CC1,0.591%
18,Cc1ccccc1NC(=O)c1ccc(NC(=O)C2CCCO2)cc1 (stereo not given),-2.35%
19,CC(NC(=S)NC(=O)c1ccccc1Br)c1ccccc1 (stereo not given),1.12%
20,COc1ccc(OC)c(-c2csc(NC(=O)c3ccc4c(c3)OCO4)n2)c1,0.356%
21,CCN(Cc1cnn(C)c1)C(=O)C1CCC(=O)N(CCc2ccc(OC)cc2)C1 (stereo not given),0.165%
22,CC(=O)Nc1sc(NC(=O)c2ccc(C)cc2)nc1-c1cccs1,-1.3%
23,O=C(NCCc1ccccc1F)c1ccc2c(c1)OCCO2,2.65%
24,O=C(CNC(=O)c1ccccc1Cl)N/N=C/c1ccc2c(c1)OCO2,1.37%
25,CCc1nnc(NS(=O)(=O)c2ccc(N3C(=O)c4ccccc4C3=O)cc2)s1,1.69%
26,Cc1cccc(NC(=O)CCNC(=O)c2ccc(Br)cc2)c1,-2.95%
27,COC(=O)c1cc(S(=O)(=O)NCCN2CCN(c3ccccc3F)CC2)c[nH]1,0.413%
28,COc1ccc(CCNS(=O)(=O)c2ccccc2)cc1OC,-8.76%
29,CCOC(=O)N1CCN(C(=O)c2ccc3c(=O)n(-c4ccc(OC)cc4OC)c(=S)[nH]c3c2)CC1,1.69%
30,COc1ccccc1/C=N/NC(=O)c1ccc2c(c1)OCO2,2.16%
